Holding throughout (experiment): PBM; 200 nM protein, PBS
What all share (details): dsDNA, one strand shown

The target of assay [1] is HOXA4 (Homo sapiens, UniProt Q00056 201-287, W262R).
Assay [2] deals with HOXB6 (Homo sapiens, UniProt P17509 132-218, K202E).
Assay [3] addresses HOXA4 (Homo sapiens, UniProt Q00056 201-287, R217L).
Assay [4] has as its target HOXA4 (Homo sapiens, UniProt Q00056 201-287).
Assay [5] has as its target HOXA4 (Homo sapiens, UniProt Q00056 201-287, W262F).
For assay [6], the target named is HOXB6 (Homo sapiens, UniProt P17509 132-218).
Assay [7] addresses HOXA2 (Homo sapiens, UniProt O43364 129-215, R185T).
In assay [8] the target is ALX3 (Homo sapiens, UniProt O95076 139-225, N203Q).
Assay [9] addresses HOXA2 (Homo sapiens, UniProt O43364 129-215, R185K).
The target of assay [10] is ALX3 (Homo sapiens, UniProt O95076 139-225).
Assay [11] concerns the target ALX3 (Homo sapiens, UniProt O95076 139-225, L168Q).
The target in assay [12] is ALX3 (Homo sapiens, UniProt O95076 139-225, L168V).
For assay [13], the target named is HOXA2 (Homo sapiens, UniProt O43364 129-215, Y150S).
The target in assay [14] is ALX3 (Homo sapiens, UniProt O95076 139-225, N203S).
Assay [15] has as its target HOXA2 (Homo sapiens, UniProt O43364 129-215).
The target of assay [16] is PROP1 (Homo sapiens, UniProt O75360 56-141).
The target of assay [17] is PROP1 (Homo sapiens, UniProt O75360 56-141, R99H).
The target of assay [18] is PROP1 (Homo sapiens, UniProt O75360 56-141, F88S).
The target in assay [19] is VAX1 (Homo sapiens, UniProt Q5SQQ9 86-172).
The target in assay [20] is VAX1 (Homo sapiens, UniProt Q5SQQ9 86-172, T142I).
Assay [21] concerns the target VAX1 (Homo sapiens, UniProt Q5SQQ9 86-172, K157R).

Sequence of HOXA2 (Homo sapiens, UniProt O43364 129-215, Y150S) (O43364 129-215 Y150S): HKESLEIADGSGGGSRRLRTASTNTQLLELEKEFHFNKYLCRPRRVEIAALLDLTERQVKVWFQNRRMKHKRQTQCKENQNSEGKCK
Sequence of HOXA4 (Homo sapiens, UniProt Q00056 201-287, R217L) (Q00056 201-287 R217L): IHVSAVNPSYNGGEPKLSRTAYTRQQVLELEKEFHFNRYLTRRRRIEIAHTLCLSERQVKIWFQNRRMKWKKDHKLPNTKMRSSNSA
Sequence of HOXA4 (Homo sapiens, UniProt Q00056 201-287) (Q00056 201-287): as the sequence (Q00056 201-287 R217L) above, with L17R counted along it
Sequence of HOXA4 (Homo sapiens, UniProt Q00056 201-287, W262R) (Q00056 201-287 W262R): as the sequence (Q00056 201-287 R217L) above, with L17R, W62R counted along it
Sequence of HOXA2 (Homo sapiens, UniProt O43364 129-215, R185K) (O43364 129-215 R185K): as the sequence (O43364 129-215 Y150S) above, with S22Y, R57K counted along it
Sequence of HOXA2 (Homo sapiens, UniProt O43364 129-215, R185T) (O43364 129-215 R185T): as the sequence (O43364 129-215 Y150S) above, with S22Y, R57T counted along it
Sequence of HOXA2 (Homo sapiens, UniProt O43364 129-215) (O43364 129-215): as the sequence (O43364 129-215 Y150S) above, with S22Y counted along it
Sequence of HOXA4 (Homo sapiens, UniProt Q00056 201-287, W262F) (Q00056 201-287 W262F): as the sequence (Q00056 201-287 R217L) above, with L17R, W62F counted along it
Sequence of HOXB6 (Homo sapiens, UniProt P17509 132-218, K202E) (P17509 132-218 K202E): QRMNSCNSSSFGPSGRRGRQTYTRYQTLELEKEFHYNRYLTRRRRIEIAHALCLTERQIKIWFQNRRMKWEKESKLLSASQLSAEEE
Sequence of HOXB6 (Homo sapiens, UniProt P17509 132-218) (P17509 132-218): as the sequence (P17509 132-218 K202E) above, with E71K counted along it
Sequence of ALX3 (Homo sapiens, UniProt O95076 139-225, N203S) (O95076 139-225 N203S): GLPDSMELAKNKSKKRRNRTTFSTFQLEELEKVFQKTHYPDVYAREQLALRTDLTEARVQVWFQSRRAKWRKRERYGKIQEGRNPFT
Sequence of VAX1 (Homo sapiens, UniProt Q5SQQ9 86-172) (Q5SQQ9 86-172): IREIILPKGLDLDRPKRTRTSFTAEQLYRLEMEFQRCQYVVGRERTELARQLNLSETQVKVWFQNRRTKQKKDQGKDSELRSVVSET
Sequence of ALX3 (Homo sapiens, UniProt O95076 139-225, L168V) (O95076 139-225 L168V): as the sequence (O95076 139-225 N203S) above, with L30V, S65N counted along it
Sequence of ALX3 (Homo sapiens, UniProt O95076 139-225, N203Q) (O95076 139-225 N203Q): as the sequence (O95076 139-225 N203S) above, with S65Q counted along it
Sequence of VAX1 (Homo sapiens, UniProt Q5SQQ9 86-172, K157R) (Q5SQQ9 86-172 K157R): as the sequence (Q5SQQ9 86-172) above, with K72R counted along it
Sequence of PROP1 (Homo sapiens, UniProt O75360 56-141) (O75360 56-141): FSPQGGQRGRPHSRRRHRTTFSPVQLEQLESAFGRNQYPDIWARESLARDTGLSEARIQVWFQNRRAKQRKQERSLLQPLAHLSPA
Sequence of ALX3 (Homo sapiens, UniProt O95076 139-225, L168Q) (O95076 139-225 L168Q): as the sequence (O95076 139-225 N203S) above, with L30Q, S65N counted along it
Sequence of PROP1 (Homo sapiens, UniProt O75360 56-141, F88S) (O75360 56-141 F88S): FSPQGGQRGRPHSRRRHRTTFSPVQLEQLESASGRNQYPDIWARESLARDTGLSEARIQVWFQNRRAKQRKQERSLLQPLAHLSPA
Sequence of ALX3 (Homo sapiens, UniProt O95076 139-225) (O95076 139-225): as the sequence (O95076 139-225 N203S) above, with S65N counted along it
Sequence of VAX1 (Homo sapiens, UniProt Q5SQQ9 86-172, T142I) (Q5SQQ9 86-172 T142I): as the sequence (Q5SQQ9 86-172) above, with T57I counted along it
Sequence of PROP1 (Homo sapiens, UniProt O75360 56-141, R99H) (O75360 56-141 R99H): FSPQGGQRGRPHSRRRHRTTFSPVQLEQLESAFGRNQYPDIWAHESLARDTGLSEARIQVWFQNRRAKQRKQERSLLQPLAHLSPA

CCCCCTAG: the binding signal in assay [1] is 9.8 upbm affinity estimate (log intensity, higher = more binding, comparable within an allelic series); in [2], 8.81 upbm affinity estimate (log intensity, higher = more binding, comparable within an allelic series); in assay [3] it was 9.86 upbm affinity estimate (log intensity, higher = more binding, comparable within an allelic series); in [4], 9.77 upbm affinity estimate (log intensity, higher = more binding, comparable within an allelic series); in [5] it was 9.73 upbm affinity estimate (log intensity, higher = more binding, comparable within an allelic series); in [6], 8.86 upbm affinity estimate (log intensity, higher = more binding, comparable within an allelic series).
GCCCCCAC: the binding signal in assay [1] was 9.79 upbm affinity estimate (log intensity, higher = more binding, comparable within an allelic series); in [2] it was 9.03 upbm affinity estimate (log intensity, higher = more binding, comparable within an allelic series); in assay [3] it was 9.73 upbm affinity estimate (log intensity, higher = more binding, comparable within an allelic series); in assay [4] it was 9.63 upbm affinity estimate (log intensity, higher = more binding, comparable within an allelic series); in assay [5] it was 9.84 upbm affinity estimate (log intensity, higher = more binding, comparable within an allelic series); in [6] it was 8.92 upbm affinity estimate (log intensity, higher = more binding, comparable within an allelic series).
Take ATCCCCCC: the binding signal in assay [1] was 9.64 upbm affinity estimate (log intensity, higher = more binding, comparable within an allelic series); in assay [7], 7.17 upbm affinity estimate (log intensity, higher = more binding, comparable within an allelic series); in assay [3], 9.49 upbm affinity estimate (log intensity, higher = more binding, comparable within an allelic series); in assay [8], 7.65 upbm affinity estimate (log intensity, higher = more binding, comparable within an allelic series); in assay [9], 10.1 upbm affinity estimate (log intensity, higher = more binding, comparable within an allelic series); in assay [4], 9.5 upbm affinity estimate (log intensity, higher = more binding, comparable within an allelic series). Besides, the binding signal in [10] is 7.91 upbm affinity estimate (log intensity, higher = more binding, comparable within an allelic series); in assay [11], 7.61 upbm affinity estimate (log intensity, higher = more binding, comparable within an allelic series); in assay [12] it was 7.58 upbm affinity estimate (log intensity, higher = more binding, comparable within an allelic series); in assay [13], 10.4 upbm affinity estimate (log intensity, higher = more binding, comparable within an allelic series); in [5], 9.46 upbm affinity estimate (log intensity, higher = more binding, comparable within an allelic series); in assay [14] it was 7.67 upbm affinity estimate (log intensity, higher = more binding, comparable within an allelic series). For the same sequence, the binding signal in assay [15] was 7.3 upbm affinity estimate (log intensity, higher = more binding, comparable within an allelic series).
ACCCTAGG: the binding signal in assay [1] is 9.88 upbm affinity estimate (log intensity, higher = more binding, comparable within an allelic series); in assay [3] it was 9.89 upbm affinity estimate (log intensity, higher = more binding, comparable within an allelic series); in assay [4], 9.97 upbm affinity estimate (log intensity, higher = more binding, comparable within an allelic series); in [5] it was 9.92 upbm affinity estimate (log intensity, higher = more binding, comparable within an allelic series).
Turning to CATCCCCC, the binding signal in [1] is 9.63 upbm affinity estimate (log intensity, higher = more binding, comparable within an allelic series); in assay [3], 9.8 upbm affinity estimate (log intensity, higher = more binding, comparable within an allelic series); in assay [4] it was 9.66 upbm affinity estimate (log intensity, higher = more binding, comparable within an allelic series); in assay [16] it was 6.77 upbm affinity estimate (log intensity, higher = more binding, comparable within an allelic series); in assay [17], 6.66 upbm affinity estimate (log intensity, higher = more binding, comparable within an allelic series); in [18], 6.11 upbm affinity estimate (log intensity, higher = more binding, comparable within an allelic series). Further, the binding signal in assay [5] is 9.58 upbm affinity estimate (log intensity, higher = more binding, comparable within an allelic series).
With GACTCACC, the binding signal is 9.89 upbm affinity estimate (log intensity, higher = more binding, comparable within an allelic series) in assay [1]; 9.87 upbm affinity estimate (log intensity, higher = more binding, comparable within an allelic series) in assay [3]; 9.79 upbm affinity estimate (log intensity, higher = more binding, comparable within an allelic series) in assay [4]; 6.98 upbm affinity estimate (log intensity, higher = more binding, comparable within an allelic series) in [19]; 7.2 upbm affinity estimate (log intensity, higher = more binding, comparable within an allelic series) in [20]; 9.8 upbm affinity estimate (log intensity, higher = more binding, comparable within an allelic series) in [5]. Besides, in assay [21], the binding signal was 7.1 upbm affinity estimate (log intensity, higher = more binding, comparable within an allelic series).
For CACTGGCC, the binding signal was 9.86 upbm affinity estimate (log intensity, higher = more binding, comparable within an allelic series) in [1]; 7.06 upbm affinity estimate (log intensity, higher = more binding, comparable within an allelic series) in assay [7]; 9.9 upbm affinity estimate (log intensity, higher = more binding, comparable within an allelic series) in [3]; 10.5 upbm affinity estimate (log intensity, higher = more binding, comparable within an allelic series) in assay [9]; 9.86 upbm affinity estimate (log intensity, higher = more binding, comparable within an allelic series) in [4]; 10.5 upbm affinity estimate (log intensity, higher = more binding, comparable within an allelic series) in assay [13]. Further, the binding signal is 9.96 upbm affinity estimate (log intensity, higher = more binding, comparable within an allelic series) in assay [5] and 7.16 upbm affinity estimate (log intensity, higher = more binding, comparable within an allelic series) in assay [15].
Consider CCAGCCGG, for which the binding signal was 9.8 upbm affinity estimate (log intensity, higher = more binding, comparable within an allelic series) in assay [1]; 9.68 upbm affinity estimate (log intensity, higher = more binding, comparable within an allelic series) in assay [3]; 9.56 upbm affinity estimate (log intensity, higher = more binding, comparable within an allelic series) in assay [4]; 9.77 upbm affinity estimate (log intensity, higher = more binding, comparable within an allelic series) in assay [5].
Regarding AGGGCTCC, the binding signal is 9.75 upbm affinity estimate (log intensity, higher = more binding, comparable within an allelic series) in assay [1]; 7.29 upbm affinity estimate (log intensity, higher = more binding, comparable within an allelic series) in assay [7]; 9.79 upbm affinity estimate (log intensity, higher = more binding, comparable within an allelic series) in assay [3]; 10.4 upbm affinity estimate (log intensity, higher = more binding, comparable within an allelic series) in [9]; 9.81 upbm affinity estimate (log intensity, higher = more binding, comparable within an allelic series) in assay [4]; 10.3 upbm affinity estimate (log intensity, higher = more binding, comparable within an allelic series) in [13]. In addition, the binding signal in assay [5] was 9.81 upbm affinity estimate (log intensity, higher = more binding, comparable within an allelic series); in assay [15], 7.22 upbm affinity estimate (log intensity, higher = more binding, comparable within an allelic series).

The record behind these values is publication PMC11006913.
